A short description of test [1]: AP1 Signaling Pathway (AID 357).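 Further: ME-180 reporter cells stimulated with EGF at its EC50 level; on the % scale 0 is the no-effect control and ±100 the full control effect.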 Particulars: ME-180 AP-1-bla reporter, EGF-induced, beta-lactamase ratio, 5 h; at 17.2 µM (top of the series) unless noted. In a few lines: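 Modulation of EGF-driven AP-1 transcription was assessed with a beta-lactamase reporter in ME-180 cells. Compound and EC50 EGF were co-incubated 5 hours at 37 °C before 2.5-hour CCF4 loading at room temperature and dual-emission reading.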

The nature of test [2]: NFAT Signaling Pathway (AID 444).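 Further: carbachol stimulus at about its EC50 of 1 µM final; on the % scale 0 is the no-effect control and ±100 the full control effect.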 Particulars: Jurkat NFAT-bla M1, carbachol, beta-lactamase ratio, 5 h; at 17.2 µM (top of the series) unless noted. In outline:
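Jurkat cells carrying an NFAT-driven β-lactamase reporter and co-transfected muscarinic M1 receptor were treated with compound plus carbachol (1 uM final, an EC50 level) for 5 h at 37 °C. CCF4 loading followed for 1 h at RT; 460/530 nm ratio gave %activity.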

Test [3] is described as follows: Stat Signaling Pathway (AID 446).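 Further: ME-180 cervical cancer cells given 40 pM IL-6 alongside compound; SIE-controlled beta-lactamase reporter measured as 460/530 nm FRET emission ratio; on the % scale 0 is the no-effect control and ±100 the full control effect.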 Particulars: ME-180 (cervical carcinoma) SIE beta-lactamase reporter, IL-6 stimulated, 5 h; at 17.2 µM (top of the series) unless noted. In a few lines: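 FRET read-out (405 nm excitation, 460/530 nm emission) of a beta-lactamase reporter under a STAT-inducible element in ME-180 cervical carcinoma cells. Cells with compound receive 40 pM IL-6 for 5 h. Values are normalised to AC90 stimulation and AC90 JAK-inhibitor controls.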

For test [4], the target named is Glucocorticoid receptor (Homo sapiens) (UniProt P04150). Briefly: GR-GFP Redistribution (AID 450;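 active means compounds whose dose series gives a full or clear partial fitted curve of increased nuclear translocation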; further: potency means the concentration at half of the fitted maximal effect).

Results on 29 compounds are retold here after PubChem BioAssay (NCATS).

Values without a mark were called inactive. Inconclusive results are not listed. Calls of active or inactive are those of the source. Unless noted, the call rests on the fitted dose curve; in most records, active means well fitted curve in either direction with a large enough effect (not every such curve was filed as active); inconclusive means small, poorly fitted or top-dose-only effect, or another doubt; inactive means flat fitted curve, though single readings scatter.

Sequence of Glucocorticoid receptor (Homo sapiens) (P04150 whole entry, looked up): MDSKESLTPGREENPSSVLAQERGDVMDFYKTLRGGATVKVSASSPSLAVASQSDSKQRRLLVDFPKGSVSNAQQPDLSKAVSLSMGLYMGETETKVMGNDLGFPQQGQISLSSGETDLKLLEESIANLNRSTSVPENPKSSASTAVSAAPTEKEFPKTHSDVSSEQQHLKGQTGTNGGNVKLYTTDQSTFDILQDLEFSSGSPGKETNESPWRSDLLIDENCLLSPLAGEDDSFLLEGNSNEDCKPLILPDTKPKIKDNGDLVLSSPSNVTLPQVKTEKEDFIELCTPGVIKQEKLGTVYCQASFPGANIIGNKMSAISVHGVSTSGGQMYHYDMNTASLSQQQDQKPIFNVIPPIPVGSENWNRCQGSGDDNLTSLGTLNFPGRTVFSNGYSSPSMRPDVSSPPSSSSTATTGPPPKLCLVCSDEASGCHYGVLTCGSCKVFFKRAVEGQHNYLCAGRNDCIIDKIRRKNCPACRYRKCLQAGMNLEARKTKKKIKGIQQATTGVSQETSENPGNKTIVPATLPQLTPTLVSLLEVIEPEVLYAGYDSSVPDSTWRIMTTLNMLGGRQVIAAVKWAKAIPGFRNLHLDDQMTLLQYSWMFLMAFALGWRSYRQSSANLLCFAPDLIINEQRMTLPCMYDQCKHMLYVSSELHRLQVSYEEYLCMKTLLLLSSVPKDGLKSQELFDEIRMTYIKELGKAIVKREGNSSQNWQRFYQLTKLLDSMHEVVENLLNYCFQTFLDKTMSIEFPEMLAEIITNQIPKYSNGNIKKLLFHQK

Consider `Cc1cc(O)c(C(C)C)cc1N=C1CSC(=O)N1`, for which the activity change, negative = inhibition in test [1] is -11.9%; in test [2] it was -9.06%. The activity, negative = inhibition in test [3] is -6.54%. The Potency in test [4] is above 20.6 µM.
Consider `COc1cccc(C(=O)NCC(=O)n2nc(C)cc2C)c1`, for which the activity change, negative = inhibition in test [1] is 23.4%; in test [2], -4.99%. The activity, negative = inhibition in test [3] is 16.7%.
The matching figures for `Clc1ccccc1-c1nnc2sc(-c3ccco3)nn12`: -8.96%, 6.46% and 0.557%.
For `CCC1(C)Cc2c(sc(NC(=O)CCC(=O)O)c2C#N)CO1` (configuration not stated), the results for the activity change, negative = inhibition in test [1] and in test [2] were 4.06% and 0.708%, respectively. The activity, negative = inhibition in test [3] is 9.62%. Further, the Potency in test [4] was above 20.6 µM.
The matching figures for `CCCCC1(C(=O)OCC)CC(CN2CCOCC2)OC1=O` (configuration not stated): 2.64%, -18.1%, 3.3% and above 20.6 µM.
Take `CCOC(=O)CSc1nc(NC#N)nc(N(CC)CC)n1`: the activity change, negative = inhibition in test [1] is 8.62%; in test [2], -5.47%. Moreover, the activity, negative = inhibition in test [3] is -5.41%.
In the case of `Cc1[nH]c2ccc3c(ncn3CCC#N)c2c1C`, the activity change, negative = inhibition in test [1] was 0.919%; in test [2], 9.51%. In test [3], the activity, negative = inhibition was -5.09%. In test [4], the Potency is above 20.6 µM.
`Cn1c(=O)c2c(nc(Br)n2Cc2ccc3ccccc3c2)n(C)c1=O`: the values for the activity change, negative = inhibition in test [1] and in test [2] were -1.43% and -13.6%, respectively. Further, the activity, negative = inhibition in test [3] was -5.3%.
In the case of `CC(C)Cc1nc(NCCN2CCOCC2)c(C#N)c2c1COC(C)(C)C2`, the activity change, negative = inhibition in test [1] was -8.99%; in test [2], -9.59%. In addition, in test [3], the activity, negative = inhibition is 19.2%. Also, the Potency in test [4] was above 20.6 µM.
The corresponding values for `NC(=O)c1ccccc1OCCOCCOCCOc1ccccc1C(N)=O` are -9.33%, -4.35%, -0.51% and above 20.6 µM.
`COC(=O)C(NC(=O)c1ccccc1)(Nc1nc(C)cs1)C(F)(F)F` (configuration not stated): the activity change, negative = inhibition in test [1] is 20%; in test [2], 6.46%. The activity, negative = inhibition in test [3] was -6.57%.
Take `Cc1occc1C(=O)OCC(=O)Nc1ccc(F)cc1`: the activity change, negative = inhibition in test [1] was 17.4%; in test [2], 1.22%. The activity, negative = inhibition in test [3] was -3.3%. Further, the Potency in test [4] is above 20.6 µM.
Take `C[N+](C)(C)CCOP(=O)([O-])OC[C@H](O)CO`: the values for the activity change, negative = inhibition in test [1] and in test [2] were 9.55% and 0.0397%, respectively. Besides, the activity, negative = inhibition in test [3] is -1.98%.
For `COC(=O)c1cc(OC)c(OC)cc1N`, the activity change, negative = inhibition is 0.8% in test [1] and 0.905% in test [2]. In test [3], the activity, negative = inhibition was -0.00836%.
The corresponding values for `CN1CCc2c(c3c(n2C)CCN(C)[C@@H]3c2cccnc2)[C@H]1c1cccnc1` are 5.56%, 8.24% and 9.53%.
For `CC(=O)[C@@]1(O)CC[C@H]2[C@@H]3CCC4=CC(=O)CC[C@]4(C)[C@H]3[C@@H](O)C[C@@]21C`, the activity change, negative = inhibition in test [1] is 3.13%; in test [2], -20.8%. The activity, negative = inhibition in test [3] is 4.29%. Besides, the Potency in test [4] was 0.0133 µM (active).
Take `CN(C)CC(O)COc1cccc(OCC(O)CN(C)C)c1` (configuration not stated): the activity change, negative = inhibition in test [1] is 1.26%; in test [2], -0.493%. Besides, the activity, negative = inhibition in test [3] was 3.74%. Further, in test [4], the Potency is above 20.6 µM.
Consider `CCCCOC(=O)CSC1=C(C#N)C(c2ccc3c(c2)OCO3)CC(=O)N1` (configuration not stated), for which the activity change, negative = inhibition was -13% in test [1] and 19.6% in test [2]. In addition, the activity, negative = inhibition in test [3] is -9.97%.
For `COc1cccc(OC)c1-c1nn2c(-c3ccccc3Cl)nnc2s1`, the activity change, negative = inhibition in test [1] is -22.5%; in test [2], -8.73%. For the same compound, the activity, negative = inhibition in test [3] was -3.22%. For the same compound, in test [4], the Potency is above 20.6 µM.
The corresponding values for `COc1ccc(-n2c(=O)c3c4c(sc3n3c(C)nnc23)CC(C)CC4)cc1` (configuration not stated) are -0.998%, -0.396%, 10.9% and above 20.6 µM.
For `CCN(CC)CCCN1C(=O)C(=O)/C(=C(/O)c2ccc(C)cc2)C1c1ccccn1` (configuration not stated), the activity change, negative = inhibition in test [1] was 3.29%; in test [2], 10.1%. Moreover, the activity, negative = inhibition in test [3] was 4.05%. For the same compound, in test [4], the Potency is above 20.6 µM.
The corresponding values for `COCCCNC(=O)C(C#N)c1nc2ccccc2nc1N1CCCC1` (configuration not stated) are 5.84%, 8.15%, 20.8% and above 20.6 µM.
The matching figures for `Cc1ccccc1OCC(O)Cn1c(N2CCN(c3ccccc3)CC2)nc2c1c(=O)[nH]c(=O)n2C` (configuration not stated): 14.4%, -4.3%, -10.5% and above 20.6 µM.
The matching figures for `CC(=O)/C(C#N)=C1\NC(=O)C(Cc2ccccc2Cl)S1` (configuration not stated): 8.76%, -3.03%, -6.04% and above 20.6 µM.
For `CCOC(=O)CNC(=O)CNC(=O)c1ccc(OC)cc1`, the activity change, negative = inhibition was 8.37% in test [1] and -1.87% in test [2]. In addition, the activity, negative = inhibition in test [3] is 14.1%. Further, the Potency in test [4] was above 20.6 µM.
The corresponding values for `COc1cccc(Cn2c(NCc3ccccn3)nc3c2c(=O)n(C)c(=O)n3C)c1` are -10.2%, 7.02%, -15.6% and above 20.6 µM.
As to `CCOC(=O)C(c1ccccc1)N1CCN(c2ccc(OC)cc2)CC1` (configuration not stated), the values for the activity change, negative = inhibition in test [1] and in test [2] were -19.8% and 19.4%, respectively. In addition, the activity, negative = inhibition in test [3] was 4.69%. The Potency in test [4] was above 20.6 µM.
Consider `COc1ccc(C2CC(c3ccccc3)Nc3nc(N)nn32)cc1` (configuration not stated), for which the values for the activity change, negative = inhibition in test [1] and in test [2] were 9.32% and -6.69%, respectively. Moreover, the activity, negative = inhibition in test [3] is 1.39%. Besides, the Potency in test [4] was above 20.6 µM.
The matching figures for `O=c1[nH]cnc2c1cnn2Cc1ccccc1`: 2.81%, -7.78%, 6.19% and above 20.6 µM.
